Assays:
Assay in all cases: DAPPL (digital affinity profiling via proximity ligation, sequencing); 10 mM Tris-HCl pH 7.5, 50 mM NaCl, 1 mM DTT, 4% glycerol, room temperature, 30 min; GST-TFs on glutathione beads, 16-mer random dsDNA library, 0.1% formaldehyde crosslink after washing; high values mean tight binding
Conditions in all cases: protein: recombinant; tags: N-terminal GST; dsDNA, one strand shown
FLI1 = biological target: T1, FLI1 (Homo sapiens, UniProt Q01543 1-452)
T1 sequence: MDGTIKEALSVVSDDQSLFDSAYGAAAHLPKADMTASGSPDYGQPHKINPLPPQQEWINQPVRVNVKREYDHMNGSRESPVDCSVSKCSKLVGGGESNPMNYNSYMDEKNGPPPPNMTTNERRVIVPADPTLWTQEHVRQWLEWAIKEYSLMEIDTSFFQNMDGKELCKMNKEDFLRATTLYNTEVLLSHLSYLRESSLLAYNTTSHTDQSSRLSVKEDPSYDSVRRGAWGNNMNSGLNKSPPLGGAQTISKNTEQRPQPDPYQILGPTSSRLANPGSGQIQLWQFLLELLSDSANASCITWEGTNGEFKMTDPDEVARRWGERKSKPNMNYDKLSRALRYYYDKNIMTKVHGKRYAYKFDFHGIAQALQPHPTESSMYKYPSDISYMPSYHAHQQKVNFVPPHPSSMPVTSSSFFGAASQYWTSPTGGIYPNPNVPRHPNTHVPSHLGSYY
Procedure, shortened: (§1)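 GST fusions of human transcription factors were expressed in yeast and captured with glutathione beads. Once given DNA barcodes and pooled alongside a tag-only sample, they were incubated for 30 min at room temperature with 200 nmole of a random double-stranded 16-mer DNA library in Tris/NaCl/DTT/glycerol buffer, then washed, crosslinked (0.1% formaldehyde), proximity-ligated, PCR-amplified and sequenced on an Illumina NextSeq500. The binding signal of each hexamer is its read frequency for a factor divided by its frequency for the tag-only sample.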

ELK1 = biological target: T2, ELK1 (Homo sapiens, UniProt P19419 1-428)
T2 sequence: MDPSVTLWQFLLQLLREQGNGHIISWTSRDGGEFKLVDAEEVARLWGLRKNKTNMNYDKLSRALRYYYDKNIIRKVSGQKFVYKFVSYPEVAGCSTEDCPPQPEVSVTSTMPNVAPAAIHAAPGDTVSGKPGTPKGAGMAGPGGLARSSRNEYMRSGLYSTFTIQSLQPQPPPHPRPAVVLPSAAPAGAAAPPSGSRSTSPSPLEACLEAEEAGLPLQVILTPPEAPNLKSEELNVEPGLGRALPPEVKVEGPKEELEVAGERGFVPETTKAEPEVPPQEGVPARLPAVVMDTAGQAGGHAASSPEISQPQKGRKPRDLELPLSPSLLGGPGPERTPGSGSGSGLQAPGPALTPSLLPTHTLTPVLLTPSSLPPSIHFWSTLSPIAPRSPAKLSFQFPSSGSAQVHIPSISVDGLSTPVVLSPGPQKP
Procedure, shortened: as §1

GABPA = biological target: T3, GABPA (Homo sapiens, UniProt Q06546 1-454)
T3 sequence: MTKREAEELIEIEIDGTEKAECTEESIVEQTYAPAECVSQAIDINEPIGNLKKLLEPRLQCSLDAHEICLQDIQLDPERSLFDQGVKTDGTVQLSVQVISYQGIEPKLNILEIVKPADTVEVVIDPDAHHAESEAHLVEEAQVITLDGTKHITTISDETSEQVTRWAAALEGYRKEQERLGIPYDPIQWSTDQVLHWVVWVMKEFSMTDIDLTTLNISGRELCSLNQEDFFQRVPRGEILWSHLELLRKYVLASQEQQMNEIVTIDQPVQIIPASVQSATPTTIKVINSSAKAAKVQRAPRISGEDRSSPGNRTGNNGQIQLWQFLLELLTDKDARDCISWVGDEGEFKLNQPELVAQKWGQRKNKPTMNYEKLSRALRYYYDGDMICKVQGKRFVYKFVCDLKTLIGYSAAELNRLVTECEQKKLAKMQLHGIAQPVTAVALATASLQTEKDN
Procedure, shortened: as §1

ERG = biological target: T4, ERG (Homo sapiens, UniProt P11308 1-479)
T4 sequence: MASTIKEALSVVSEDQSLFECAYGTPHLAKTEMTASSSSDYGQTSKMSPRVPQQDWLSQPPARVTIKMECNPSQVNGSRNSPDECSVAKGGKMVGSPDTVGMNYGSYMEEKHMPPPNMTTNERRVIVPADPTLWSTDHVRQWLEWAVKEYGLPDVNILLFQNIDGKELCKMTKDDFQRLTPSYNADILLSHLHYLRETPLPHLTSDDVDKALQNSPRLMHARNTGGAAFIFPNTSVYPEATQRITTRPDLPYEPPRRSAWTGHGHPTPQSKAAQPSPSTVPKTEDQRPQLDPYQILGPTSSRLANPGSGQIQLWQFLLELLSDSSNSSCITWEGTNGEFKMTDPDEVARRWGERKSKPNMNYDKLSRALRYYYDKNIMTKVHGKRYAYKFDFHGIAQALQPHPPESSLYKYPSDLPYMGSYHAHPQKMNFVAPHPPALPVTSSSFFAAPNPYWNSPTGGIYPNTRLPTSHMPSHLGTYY
Procedure, shortened: as §1

ELF1 = ELF1 (Homo sapiens, UniProt P32519 1-619)
Sequence of ELF1 (P32519 whole entry): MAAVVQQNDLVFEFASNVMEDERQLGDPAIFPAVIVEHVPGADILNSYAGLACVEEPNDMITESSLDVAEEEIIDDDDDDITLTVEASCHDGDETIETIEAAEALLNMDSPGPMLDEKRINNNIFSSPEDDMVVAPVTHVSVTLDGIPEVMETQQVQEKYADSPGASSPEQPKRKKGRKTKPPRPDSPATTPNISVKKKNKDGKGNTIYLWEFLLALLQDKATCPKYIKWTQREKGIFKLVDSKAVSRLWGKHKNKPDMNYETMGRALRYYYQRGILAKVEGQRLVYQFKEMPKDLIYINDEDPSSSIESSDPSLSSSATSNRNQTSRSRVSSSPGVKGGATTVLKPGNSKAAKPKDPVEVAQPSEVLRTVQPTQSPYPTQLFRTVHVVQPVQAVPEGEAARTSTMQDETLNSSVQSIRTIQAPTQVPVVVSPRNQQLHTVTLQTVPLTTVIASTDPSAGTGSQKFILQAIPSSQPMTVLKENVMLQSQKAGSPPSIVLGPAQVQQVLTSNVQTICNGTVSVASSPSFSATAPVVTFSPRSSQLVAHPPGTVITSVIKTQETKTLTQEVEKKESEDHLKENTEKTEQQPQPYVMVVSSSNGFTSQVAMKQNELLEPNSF
Procedure, shortened: as §1

EHF = biological target: T5, EHF (Homo sapiens, UniProt Q9NZC4 1-300)
T5 sequence: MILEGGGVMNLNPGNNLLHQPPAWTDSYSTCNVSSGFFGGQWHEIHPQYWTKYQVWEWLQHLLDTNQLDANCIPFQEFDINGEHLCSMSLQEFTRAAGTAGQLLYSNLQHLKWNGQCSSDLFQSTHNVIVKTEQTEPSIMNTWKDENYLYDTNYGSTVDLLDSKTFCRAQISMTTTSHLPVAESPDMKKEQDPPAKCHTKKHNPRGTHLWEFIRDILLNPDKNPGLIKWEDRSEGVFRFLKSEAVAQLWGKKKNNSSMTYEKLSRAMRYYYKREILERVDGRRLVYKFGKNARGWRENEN
Procedure, shortened: as §1

SPI1 = SPI1 (Homo sapiens, UniProt P17947 1-270)
Procedure, shortened: as §1

SPIB = SPIB (Homo sapiens, UniProt Q01892 1-262)
Sequence of SPIB (Q01892 whole entry): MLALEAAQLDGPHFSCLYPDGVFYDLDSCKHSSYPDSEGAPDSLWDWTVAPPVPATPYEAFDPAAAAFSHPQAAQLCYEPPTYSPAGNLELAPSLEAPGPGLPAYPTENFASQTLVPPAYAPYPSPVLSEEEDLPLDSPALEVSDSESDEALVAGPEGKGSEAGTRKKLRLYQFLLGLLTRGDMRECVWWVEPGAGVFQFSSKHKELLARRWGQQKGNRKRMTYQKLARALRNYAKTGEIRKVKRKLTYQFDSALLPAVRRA
Procedure, shortened: as §1

ELK3 = biological target: T6, ELK3 (Homo sapiens, UniProt P41970 1-407)
T6 sequence: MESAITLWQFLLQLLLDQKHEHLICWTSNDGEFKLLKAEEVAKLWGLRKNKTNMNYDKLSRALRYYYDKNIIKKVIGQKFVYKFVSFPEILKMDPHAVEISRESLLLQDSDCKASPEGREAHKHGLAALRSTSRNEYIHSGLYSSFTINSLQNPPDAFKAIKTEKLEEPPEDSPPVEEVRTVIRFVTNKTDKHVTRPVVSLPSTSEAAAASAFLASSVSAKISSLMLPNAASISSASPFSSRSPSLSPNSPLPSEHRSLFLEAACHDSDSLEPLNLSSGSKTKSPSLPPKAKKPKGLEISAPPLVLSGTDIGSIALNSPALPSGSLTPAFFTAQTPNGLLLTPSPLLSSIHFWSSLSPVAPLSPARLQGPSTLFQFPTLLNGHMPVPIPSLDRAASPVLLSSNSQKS
Procedure, shortened: as §1

Row | Sequence | binding signal (FLI1) | binding signal (ELK1) | binding signal (GABPA) | binding signal (ERG) | binding signal (ELF1) | binding signal (EHF) | binding signal (SPI1) | binding signal (SPIB) | binding signal (ELK3)
1 | GGATGC | 1.11 fold enrichment (6-mer frequency, TF over GST control) | 1.06 fold enrichment (6-mer frequency, TF over GST control) | 1.1 fold enrichment (6-mer frequency, TF over GST control) | 1.16 fold enrichment (6-mer frequency, TF over GST control) | 1 fold enrichment (6-mer frequency, TF over GST control) | 1.24 fold enrichment (6-mer frequency, TF over GST control) | 1.11 fold enrichment (6-mer frequency, TF over GST control) | 1.28 fold enrichment (6-mer frequency, TF over GST control) | 1.23 fold enrichment (6-mer frequency, TF over GST control)
2 | CGCTTA | 1.32 fold enrichment (6-mer frequency, TF over GST control) | 1.26 fold enrichment (6-mer frequency, TF over GST control) | 1.17 fold enrichment (6-mer frequency, TF over GST control) | 1.15 fold enrichment (6-mer frequency, TF over GST control) | 1.32 fold enrichment (6-mer frequency, TF over GST control) | 1.18 fold enrichment (6-mer frequency, TF over GST control) | 1.24 fold enrichment (6-mer frequency, TF over GST control) | 1.41 fold enrichment (6-mer frequency, TF over GST control) | 1.15 fold enrichment (6-mer frequency, TF over GST control)
3 | ATCCAC | 1.23 fold enrichment (6-mer frequency, TF over GST control) | 1.28 fold enrichment (6-mer frequency, TF over GST control) | 1.32 fold enrichment (6-mer frequency, TF over GST control) | 1.22 fold enrichment (6-mer frequency, TF over GST control) | 1.22 fold enrichment (6-mer frequency, TF over GST control) | 1.25 fold enrichment (6-mer frequency, TF over GST control) | 1.15 fold enrichment (6-mer frequency, TF over GST control) | 1.19 fold enrichment (6-mer frequency, TF over GST control) | 1.27 fold enrichment (6-mer frequency, TF over GST control)
4 | GATTTC | 1.77 fold enrichment (6-mer frequency, TF over GST control) | 1.78 fold enrichment (6-mer frequency, TF over GST control) | 1.55 fold enrichment (6-mer frequency, TF over GST control) | 2.15 fold enrichment (6-mer frequency, TF over GST control) | 1.62 fold enrichment (6-mer frequency, TF over GST control) | 1.71 fold enrichment (6-mer frequency, TF over GST control) | 1.67 fold enrichment (6-mer frequency, TF over GST control) | 1.72 fold enrichment (6-mer frequency, TF over GST control) | 1.73 fold enrichment (6-mer frequency, TF over GST control)
5 | GCCCGC | 1.09 fold enrichment (6-mer frequency, TF over GST control) | 1.15 fold enrichment (6-mer frequency, TF over GST control) | 1.1 fold enrichment (6-mer frequency, TF over GST control) | 1.1 fold enrichment (6-mer frequency, TF over GST control) | 1.07 fold enrichment (6-mer frequency, TF over GST control) | 1.09 fold enrichment (6-mer frequency, TF over GST control) | 1.01 fold enrichment (6-mer frequency, TF over GST control) | 1.03 fold enrichment (6-mer frequency, TF over GST control) | 1.24 fold enrichment (6-mer frequency, TF over GST control)
6 | TGTCCA | 1.18 fold enrichment (6-mer frequency, TF over GST control) | 1.18 fold enrichment (6-mer frequency, TF over GST control) | 1.1 fold enrichment (6-mer frequency, TF over GST control) | 1.19 fold enrichment (6-mer frequency, TF over GST control) | 1.19 fold enrichment (6-mer frequency, TF over GST control) | 1.16 fold enrichment (6-mer frequency, TF over GST control) | 1.08 fold enrichment (6-mer frequency, TF over GST control) | 1.13 fold enrichment (6-mer frequency, TF over GST control) | 1.14 fold enrichment (6-mer frequency, TF over GST control)
7 | GGTTTA | 1.12 fold enrichment (6-mer frequency, TF over GST control) | 1.01 fold enrichment (6-mer frequency, TF over GST control) | 1.05 fold enrichment (6-mer frequency, TF over GST control) | 1.1 fold enrichment (6-mer frequency, TF over GST control) | 1.02 fold enrichment (6-mer frequency, TF over GST control) | 1.08 fold enrichment (6-mer frequency, TF over GST control) | 1.09 fold enrichment (6-mer frequency, TF over GST control) | 1.05 fold enrichment (6-mer frequency, TF over GST control) | 1.07 fold enrichment (6-mer frequency, TF over GST control)

Reference: paper PMC7862700, “An all-to-all approach to the identification of sequence-specific readers for epigenetic DNA modifications on cytosine”
